This excerpt belongs to a sample that is enriched for hits.
14-3-3 PPI: modulators of 14-3-3 gamma protein binding, primary screen, biochemical, fluorescence polarization. FP, 14-3-3gamma / TMR-pS259-Raf peptide binding. AID 422, 2006. 14-3-3 protein gamma (Homo sapiens), P61981. inhibition, % at 40 µM. 160,000 tested, 0.19% active; in the data active = inhibition above about 30%;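 also: 0% = protein plus tracer without compound and 100% = blank with tracer alone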
Target sequence (P61981 whole entry, looked up): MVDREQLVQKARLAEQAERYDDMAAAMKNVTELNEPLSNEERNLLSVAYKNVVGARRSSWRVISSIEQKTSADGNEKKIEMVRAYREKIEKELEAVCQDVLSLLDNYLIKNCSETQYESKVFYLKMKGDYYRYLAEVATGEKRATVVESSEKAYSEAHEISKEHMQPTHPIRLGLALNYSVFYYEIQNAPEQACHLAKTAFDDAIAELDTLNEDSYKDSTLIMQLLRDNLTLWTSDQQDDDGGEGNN
An asterisk follows results filed as active.

SMILES	14-3-3 PPI
CCC(N)C(=O)c1ccc(F)cc1 (stereo not drawn)	-3
CC12CCC(O)CC1=CCC1C2CCC2(C)C(O)C(=Cc3cccc(Br)c3)CC12 (stereo not drawn)	12
COc1cc(NC(=O)CN2C(=O)CN=C(c3ccccc3)c3cc(Cl)ccc32)cc(OC)c1OC	4
CCC(C(=O)Nc1ccc(C(C)C)cc1)N1C(=O)CN=C(c2ccccc2)c2ccccc21 (stereo not drawn)	1
COc1cc(OC)c(OC)cc1CC1C(=O)N(C)C(=O)N(C)C1=O	66*
O=[N+]([O-])c1ccc(NCCOc2ccccc2F)c2cccnc12	-2
OC1C2CCCC1C(N1CCCC1)CC2 (stereo not drawn)	-1
O=c1[nH]c(=O)n(CCc2ccccc2)c(O)c1C=NCCN1CCNCC1	1
CCOC(=O)C1C2NC(=S)N(c3ccccc3)C1(C)Oc1ccc(Br)cc12 (stereo not drawn)	-10
Cc1cc(-n2c(C=Cc3cccc(O)c3)nc3ccccc3c2=O)ccc1Br	2
CCC1(C(=O)c2ccc(C)cc2)C2c3cc(Br)ccc3OC(=O)C21C(=O)OC (stereo not drawn)	31*
CNCCc1c[nH]c2ccccc12	0
Nc1ccc2nonc2c1[N+](=O)[O-]	31*
CN1C(=O)C(Cc2cccc3ccccc23)C(=O)N(C)C1=O	6
Nc1ncc([N+](=O)[O-])cc1[N+](=O)[O-]	-10

Screening results as filed in PubChem BioAssay.
